Rpn11 block = Rpn11 (human) deubiquitinase inhibition; human 26S proteasome, Ub4-pepOG fluorescence polarization; 20S core pre-blocked with epoxomicin; AID 588493; inhibition, % at 20 µM; hit rate 0.59% among 360,000;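 active means inhibition at 20 µM, scaled to each plate's controls, above about 33%, limit read from the data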
Target sequence (O00487 whole entry, looked up): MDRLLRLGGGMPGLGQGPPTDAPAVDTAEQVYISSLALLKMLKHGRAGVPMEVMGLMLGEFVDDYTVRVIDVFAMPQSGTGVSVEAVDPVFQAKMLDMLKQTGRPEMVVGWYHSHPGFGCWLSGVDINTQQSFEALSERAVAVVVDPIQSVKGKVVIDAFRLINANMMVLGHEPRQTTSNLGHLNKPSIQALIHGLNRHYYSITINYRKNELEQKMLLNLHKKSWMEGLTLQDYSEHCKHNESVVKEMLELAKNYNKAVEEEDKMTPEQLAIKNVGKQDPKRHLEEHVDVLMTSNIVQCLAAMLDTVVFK
IDE inh = inhibitors of human insulin-degrading enzyme in cells | hit rate 0.41% among 320,000 | HEK cells, FAbetaB cleavage, fluorescence polarization | P14735 | inhibition, % at 5.59 µM | AID 434962;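 active means percent inhibition above the average of all tested compounds plus 3 SD, set per screening campaign, cut at about 16% in these data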;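 further: IDE supplied by intact live HEK cells; FP after avidin binding of uncleaved biotin substrate so inhibition keeps polarization high; 0% = DMSO wells and 100% = 60 µM reference IDE inhibitor Ii1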
Rin1-Abl PPI inh = blocks binding of human Rin1 to Abl; P00519+Q13671; TR-FRET Rin1/Abl binding, biochemical; inhibition, % at 7.35 µM; hit rate 0.4% among 360,000; AID 588664; in the data active means inhibition above about 5%, passing the limit was not always enough
Calb FLC = affects C. albicans growth with fluconazole; C. albicans CaCi-2 (fluconazole-resistant clinical isolate) + fluconazole, Alamar Blue growth, 48 h; growth inhibition, % (test concentration not listed); hit rate 0.57% among 300,000;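 active means growth inhibition above about 58% in most replicates, limit read from the data, passing the limit was not always enough; inconclusive means exactly half the replicates above a set limit; inactive means most replicates below a set limit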;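 further: all wells also contain fluconazole at 8 µg/ml as a sub-toxic cotreatment; 0% = median of DMSO wells and 100% = median of geldanamycin control wells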
IDE cell activ = activators of human insulin-degrading enzyme in cells | P14735 | HEK cells, FAbeta-B cleavage, fluorescence polarization; 0% vehicle, 100% cell-free pure enzyme wells | activation, % at 5.96 µM | hit rate 0.073% among 340,000 | AID 493087;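 active means activation above the mean of all tested compounds plus 3 SD, set per screening campaign, cut at about 17% in these data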
TPT1 inh = inhibitors of Candida albicans tRNA 2'-phosphotransferase TPT1; recombinant caTPT1, FP RNA substrate dephosphorylation; inhibition, % at 5 µM; hit rate 0.81% among 300,000; AID 1962;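 active means inhibition above the mean of all tested compounds plus 3 SD, set per screening campaign, cut at about 24% in these data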;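 further: plate controls were DMSO alone for no effect and ferristatin control at 100 nM for full effect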
IDE inh confirm = cellular human IDE inhibition, confirmation | shares compounds with IDE inh | HEK cells, FAbetaB cleavage, fluorescence polarization | inhibition, % at 5.59 µM | hit rate 51% among 1,200;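 active means mean inhibition across triplicate wells above the cutoff set by the earlier primary insulin-degrading enzyme screen, cut at about 16% in these data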;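 further: 0% = DMSO wells and 100% = 60 µM reference IDE inhibitor Ii1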
HEK cytotox = kills HEK cells in IDE inhibitor counter-screen | shares compounds with IDE inh | HEK293 cytotoxicity, ATP luminescence | inhibition, % at 5.59 µM | hit rate 28% among 1,200 | AID 449730; in the data active means inhibition above about 22%;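 further: 0% = vehicle wells and 100% = reference cytotoxic drug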
FP fluor counter = fluorescent artifact in IDE inhibitor FP assay | 30 tested, under 10 active | FP counterscreen for fluorescent artifacts, IDE probe project | IC50, µM | shares compounds with IDE inh | AID 588718; call rule not given here
Active calls of the source: *; ? = inconclusive; / = not tested or not shown. Sampled rows, rich in hits. Any-hit rate of the full collection: about 2.3%.

SMILES	Rpn11 block	IDE inh	Rin1-Abl PPI inh	Calb FLC	IDE cell activ	TPT1 inh	IDE inh confirm	HEK cytotox	others
CCOc1ccc(NC(=O)c2ccccn2)cc1	-8	17*	0	-13	2	-7	10	27*
O=C(CSc1nnc(-c2cccc(Cl)c2)n1Cc1ccco1)Nc1ccc2cn[nH]c2c1	/	/	/	/	/	/	/	/	FP fluor counter=>55
Nc1ccc2c3c(cccc13)CC2	15	43*	-5	4	-5	1	3	4
COc1ccc(Cl)cc1NC(=O)CN(C)C(=O)Cc1ccc2c(c1)CCC2	2	18*	2	5	-8	1	19*	13
Cc1cccc(-c2nnc(SCc3nc4ccccc4[nH]3)n2Cc2ccco2)c1	7	37*	2	4	-20	3	31*	21	FP fluor counter=>55
O/C=c1\ccc2cccc3nc(C(F)(F)F)nc1c23	5	26*	2	2	-54	-2	103*	41*
CCCOc1ccc(NC(=O)CCC(=O)NC(C)c2ccccc2)cc1 (stereo not drawn)	-2	3	1	14	5	1	/	/
Cc1ccc(-c2n[nH]c(=S)c3ccccc23)cc1S(=O)(=O)NCC1CCCO1 (stereo not drawn)	5	22*	-2	57	-11	-5	5	16
O=C(C1CCCCC1)N1CCN(c2ccnc3cc(Cl)ccc23)CC1	3	24*	0	59	-44	6	23*	42*
CCOC(=O)C1=C(C)N[C@@]2(O)c3ccccc3C(=O)[C@@]12O	3	9	3	9	1	0	/	/
O=C(N/N=C/c1c(O)n(-c2ccc(Cl)cn2)c(=O)c2ccccc12)C1CC1	28	1	-1	19	2	18	/	/
CC(C)(C)c1ccc(CC(=O)N2CCC2(C)C(=O)NCc2ccc3c(c2)OCO3)cc1 (stereo not drawn)	4	/	2	/	/	/	/	/
CCn1c(SCC(=O)Nc2nc(-c3ccc(C)cc3)cs2)nnc1-c1ccccc1	8	16*	1	-1	-13	-3	6	21
O=[N+]([O-])c1ccc(S(=O)(=O)N2CCN(c3ccnc4cc(Cl)ccc34)CC2)cc1	-10	15	-2	-24	-16	-2	/	/
c1ccc(Cn2ncc3c(NCc4ccco4)ncnc32)cc1	-14	18*	5	3	-11	0	10	12
Cc1ccc(C(=O)N/C(=C/c2ccco2)C(=O)OCN2C(=O)c3ccccc3C2=O)cc1	2	5	-6	17	0	-1	/	/
CCSc1ccccc1C(=O)Nc1cc(OC)c(OC)c(OC)c1	-2	18*	-1	7	-9	-1	10	9
CC(C)n1ncc2c(C(=O)Nc3ccc(S(C)(=O)=O)cc3)cc(C3CC3)nc21	1	0	-2	/	1	/	/	/
O=C(c1cccn2c(=O)c3cc(Cl)ccc3nc12)N1CCN(Cc2ccc3c(c2)OCO3)CC1	6	31*	-17	6	-39	3	16	14
O=c1cc(O)c2sc(Nc3cccc(C(F)(F)F)c3)nc2[nH]1	0	-8	0	-7	2	0	/	/
Cn1c(=O)c(C(=O)CN2CCCc3ccccc32)c(N)n(Cc2ccccc2)c1=O	32	31*	-7	48	0	24	17*	22	FP fluor counter=>55
O=C(CSc1nnc(-c2cccc(Cl)c2)n1Cc1ccco1)c1ccc2ccccc2c1	/	/	/	/	/	/	/	/	FP fluor counter=>55
COc1cccc(-c2ccc3c(c2)C2CC3CCN2C(C)=O)c1 (stereo not drawn)	0	/	1	/	0	/	/	/
O=C(CN1C(=O)NC2(CCCC2)C1=O)Nc1cccc(Cl)c1Cl	3	1	3	-5	4	1	/	/
Cc1ccc(-c2c(C(=O)N/N=C/c3cccc(Cl)c3)nnn2-c2nonc2N)cc1	6	53*	0	-7	-42	-3	45*	10
CCOC(=O)c1c(C)n(-c2ccc(C)cc2)c2ccc(OCC(O)CNCC3CCCO3)cc12 (stereo not drawn)	6	17*	1	40	-10	-4	7	13

Screening data: PubChem BioAssay, several laboratories
